# From paper doi:10.1101/2025.02.07.636106
# Molecular target: Sodium/potassium-transporting ATPase subunit beta-3 (UniProt P54709)
# Test: cross-link between two proteins; co-fractionation; cross-linking mass spectrometry
substance,measurement,value
"Sodium/potassium-transporting ATPase subunit alpha-1, P05023",listed as a hit,yes
